KDM5B inhibitor = blocks human KDM5B histone demethylase activity | AID 1347165 | KDM5B demethylase, FDH-coupled NADH fluorescence (FDH is formaldehyde dehydrogenase) | Q9UGL1 | hit rate 2.6% among 220,000 | Potency, µM (titrated, usually from 57.7 µM), most hits filed as inhibitors; active = well fitted inhibition curve with a large enough effect; inconclusive = small, poorly fitted or top-dose-only effect; inactive = no such curve, though single readings can be large or run the other way; note: potency is the fitted concentration of half-maximal effect; 0% is about no effect; nearly all actives have a fitted effect of over 70% in size
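Coupled FDH/NAD⁺ fluorescence readout. KDM5BΔAP 200 nM final; compound titration, 10 min RT preincubation; substrate mix 12.5 µM H3K4me3, 25 µM 2-OG, 50 µM Fe(II), 100 µM ascorbate, 0.25 mM NAD⁺, 0.25 U/mL FDH; ΔRFU over 30 min.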
IP6K1 inhibitor = inhibitors of human IP6K1; Q92551; IP6K1 kinase, ADP-Glo luminescence, 2 h; active compounds read low; activity change, % (series mostly up to about 58 µM); hit rate 0.81% among 140,000; AID 1645851; in the data active = activity change below about -25%; note: % is set by controls: 0 for no effect and ±100 for the full control effect
Target sequence (Q92551 whole entry, looked up): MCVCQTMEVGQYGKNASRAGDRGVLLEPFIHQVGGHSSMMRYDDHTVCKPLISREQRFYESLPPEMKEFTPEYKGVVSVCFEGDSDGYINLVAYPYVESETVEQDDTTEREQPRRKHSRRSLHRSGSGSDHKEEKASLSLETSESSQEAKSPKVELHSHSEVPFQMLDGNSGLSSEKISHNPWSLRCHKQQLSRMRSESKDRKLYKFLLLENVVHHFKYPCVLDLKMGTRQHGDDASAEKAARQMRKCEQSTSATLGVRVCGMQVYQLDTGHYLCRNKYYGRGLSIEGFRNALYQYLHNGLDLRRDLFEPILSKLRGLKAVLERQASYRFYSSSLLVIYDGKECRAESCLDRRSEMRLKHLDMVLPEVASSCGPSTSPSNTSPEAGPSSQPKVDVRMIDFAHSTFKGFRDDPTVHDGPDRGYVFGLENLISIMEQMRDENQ
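ADP-Glo luminescence measures ADP made by human IP6K1 during a 2 h RT reaction with ATP/IP6 (mix at 1.3 mM/130 uM); top library doses 57.5 and 19.1 uM final.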
Starred values were filed as active, the others as inactive; i = inactive; ? = inconclusive; nt = no result shown. Compounds with a hit are over-represented: about 2.8% of the library has one in this group of screens.

SMILES	KDM5B inhibitor	IP6K1 inhibitor
CCn1ncc(CN2CCCC(C(=O)N3CCN(c4ccccn4)CC3)CCNC(=O)CC2)c1C (centres undefined)	25µM*	0
CC(OC(=O)c1nn(-c2ccccc2)c(=O)c2ccccc12)C(=O)Nc1ccc(N2CCOCC2)cc1 (centres undefined)	i	nt
COc1cccc(Nc2ccc3nnc(-c4cc(OC)ccn4)n3n2)c1	28µM*	-23
CN1Cc2c(cc(N3CCOCC3)nc2-c2cccc(C(F)(F)F)c2)C1=O	i	11
CCOCCNC(=O)C1CCCN(Cc2cccc(-c3ccccc3OC)c2)C1 (centres undefined)	nt	0
CN(C)CCC#CC(O)(c1ccccc1)C1CCCCC1 (centres undefined)	i	nt
CC(C)Cc1cc(C(=O)N2C[C@H](C3CC3)[C@@H](N)C2)n(C)n1	i	-8
O=C(NCc1ccccc1F)C1CCc2nnc(CN[S+](=O)([O-])c3ccccc3Cl)n21 (centres undefined)	nt	7
N#Cc1ccc(CN2CCC3(CC(=O)Nc4ccccc4N3)C2)cc1 (centres undefined)	i	13
O=C(Cc1csc(-c2ccsc2)n1)Nc1ccnn1Cc1ccccc1Br	i	nt
N#Cc1cccnc1-c1ccc(C(=O)N2CCC(NC(=O)Cc3cccc(Cl)c3)CC2)cc1	nt	-2
O=C(c1cccc(Cl)c1)N(Cc1ccco1)c1ccccc1	i	nt
CCCc1noc(-c2ccn3c(CNC(=O)c4ccoc4)nnc3c2)n1	i	9
COCCNC(=O)c1ccc(CC2CCN(C(=O)c3n[nH]c(=O)c4ccccc34)CC2)cc1	nt	9
Cc1cn2nc(C(=O)N3CCCCC3)cc2c(N(C)Cc2ccccc2)n1	32µM*	-1
CCn1c(CO)nnc1C1CC(NC(=O)CN2CCOCC2)C1 (centres undefined)	i	23
Cc1ccc(C(=O)NCc2nnc3c(-c4nc(C)no4)cccn23)cc1	28µM*	11
O=C(NCc1ccc(F)c(F)c1)c1ccc2nc(-c3cccnc3)oc2c1	nt	2
COc1ccc(Nc2nc(N)c(C(=O)c3ccc(Br)cc3)s2)cc1OC	i	nt
CN(C)c1ncc2c(n1)C(C)(C(=O)NCC1CC1)CCC2 (centres undefined)	32µM*	29
COc1ccc(NC(=O)C2(C)CCCc3cnc(Nc4ccccc4)nc32)cn1 (centres undefined)	?	1
O=C(C1CCCN1C(=O)c1ccccc1Cl)N1CCC(c2ccccc2)CC1 (centres undefined)	nt	16
COCc1nc2nc(-c3ccccc3)c(-c3ccc(OC)cc3)cc2n1C	32µM*	10
O=C(Nc1ccc2oc(-c3cccc(Cl)c3)nc2c1)c1ccccc1	i	nt
O=C1COc2ccc(-c3cn[nH]c3)nc2CN1Cc1ccc(C(F)(F)F)cc1	i	-18
SMILES	KDM5B inhibitor	IP6K1 inhibitor
Cc1ccc(CNC(=O)c2cc3c(N4CCSCC4)nc(C)cn3n2)cc1	?	-1
CC1(C(=O)NCc2ccccc2)CN(Cc2ccccc2)Cc2ccc(N3CCOCC3)nc21 (centres undefined)	22µM*	8
Cc1cccc(CNC(=O)c2ccc(Cn3c(SCc4cccc(F)c4)nc4cccnc43)cc2)c1	?	-53*
Cc1ccc(-c2nc3cnccn3c2NCCC(=O)O)cc1	28µM*	-1
O=C(NCc1cc(F)cc(F)c1)c1nc(-c2ccc(F)cc2)c2ccccn12	?	25
Cc1ccc(C(=O)OCCOc2ccccc2Cl)cc1O	i	nt
COCc1nncn1C1CCN(S(=O)(=O)c2ccc(Br)s2)CC1	nt	14
O=C(N1CC23C=CC(CC2CC12CCCCC2)O3)C(F)(F)F (centres undefined)	i	nt
CCn1cc(-c2cc3c(cn2)CN(CCc2ccccc2)CCN3)cn1	35µM*	-17
O=C(Nc1ccc(Cl)cc1)c1nnc(C(=O)N2CCC(CC(=O)N3CCCC3)CC2)s1	i	nt
O=C(c1ccccc1F)N1CCCC(C(=O)N2CCC(c3nc4ccncc4[nH]3)C2)C1 (centres undefined)	nt	4
COCCC(=O)N1CCCn2cc(-c3cccc(C#N)c3)nc21	22µM*	11
Cc1noc(C)c1S(=O)(=O)N1CCC(C(=O)N2CCC(c3ccccc3)CC2)CC1	nt	12
N#CC1CCN(C(=O)c2nc(-c3cccc(C(F)(F)F)c3)c3ccccn23)CC1	14µM*	1
COc1ccc(Nc2ccnc(N3CCN(C(=O)NC(C)C)CC3)n2)cc1	nt	0
Cc1c(C(=O)Nc2ccc3oc(-c4ccc(F)cc4)nc3c2)cccc1[N+](=O)[O-]	i	nt
OCCOCCn1cnc(-c2ccccc2)c1-c1ccc(-n2cccn2)cc1	32µM*	29
